AMPAR-TARP mod: modulators of GluA2-stargazin AMPA receptor complexes, primary screen, cell-based, membrane potential dye; calls only at 30 µM; HEK293 GluA2+stargazin, membrane potential dye (FDSS), glutamate EC50; hits were called plate by plate, in both directions; 40,000 compounds, 3.5% hits; Voltage-dependent calcium channel gamma-2 subunit (Mus musculus) + Glutamate receptor 2 …;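 active means any of four per-well response measures lying three or more SD from its plate-wide compound average, in either direction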
GIRK2 activator: activators of NPY4-receptor-primed GIRK2 channels, summary, cell-based, HEK293, thallium flux; HEK293 GIRK2/NPY4 cells, thallium flux fluorescence; G protein-activated inward rectifier potassium channel 2 (Homo sapiens), P48051; AID 1259324, 2017; 34,000 tested, under 10 active; activation (% efficacy), % for hits at 37.5 µM;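 active means primary screen hit, no activity in plain HEK293 cells, and in GIRK2-only cells above 5% efficacy rising with concentration; inactive means the rest, including fluorescent compounds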;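 further: efficacy is normalized control-subtracted fluorescence 15 s after thallium addition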
Target sequence (P48051 whole entry, looked up): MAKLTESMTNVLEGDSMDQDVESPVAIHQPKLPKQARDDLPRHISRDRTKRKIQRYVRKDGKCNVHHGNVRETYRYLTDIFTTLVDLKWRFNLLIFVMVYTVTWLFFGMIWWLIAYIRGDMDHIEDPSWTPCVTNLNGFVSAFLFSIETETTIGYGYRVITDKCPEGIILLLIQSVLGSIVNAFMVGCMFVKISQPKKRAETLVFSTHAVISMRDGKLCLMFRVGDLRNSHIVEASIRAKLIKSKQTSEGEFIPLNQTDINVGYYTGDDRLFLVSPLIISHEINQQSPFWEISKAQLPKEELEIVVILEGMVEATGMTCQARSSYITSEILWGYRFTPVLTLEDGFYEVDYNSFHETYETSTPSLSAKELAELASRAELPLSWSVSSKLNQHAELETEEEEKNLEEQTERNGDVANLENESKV
Calls only; n = inactive; x = not tested or not shown; + = active, no number. Many of the other results were omitted from the sample, so hits are more common in it than they were.

SMILES	AMPAR-TARP mod	GIRK2 activator
COc1ccccc1N1CCN(C(=O)Cc2c(C)[nH]c(=O)[nH]c2=O)CC1	n	n
CS(=O)(=O)N1CCCCC1C(=O)Nc1nc(-c2ccc(F)cc2)cs1 (stereo not given)	x	n
O=C(NCC1CCN(C(=O)c2ccccc2F)CC1)c1cc2ccccc2oc1=O	n	n
COc1ccc(S(=O)(=O)NCCC(=O)N(C)C)cc1N(C)S(C)(=O)=O	n	x
COc1cccc(S(=O)(=O)NCCC(O)C2CC2)c1 (stereo not given)	+	n
O=C(NCC(O)c1ccc(C(F)(F)F)cc1)C(=O)Nc1ccccc1Cl (stereo not given)	n	x
CCCOC(=O)CC1C(=O)NCCN1C(=O)CCCC(=O)O (stereo not given)	n	n
CCCCn1c(C2CC(=O)N(c3ccc(C)c(Cl)c3)C2)nc2ccccc21 (stereo not given)	+	x
Cn1ccnc1N1CCN(C(=O)c2ccc3c(c2)OCO3)CC1	n	n
Cc1n[nH]c(C)c1S(=O)(=O)N1CCN(c2ccc(-c3ccccn3)nn2)CC1	+	n
COc1ccc(NC(=O)Cn2cc(OC)c(=O)cc2CSc2ccc(F)cc2)c(OC)c1	n	n
O=C(Nc1nnc(CS(=O)(=O)c2ccccc2)o1)c1ccco1	n	n
COc1ccc(Cl)cc1C(=O)Nc1nn(C)c2c1C(C)CC(=O)N2 (stereo not given)	n	n
COc1cccc2sc(NC(=O)c3ccc(S(=O)(=O)N(C)C4CCCC4)cc3)nc12	+	n
COc1ccc(S(=O)(=O)NCC#CCN(C(C)C)C(C)C)cc1OC	n	x
COc1ccccc1N1CC(C)Cn2c1nc1c2c(=O)n(Cc2cccc(C)c2)c(=O)n1C (stereo not given)	n	x
CCc1ccccc1NC(=O)CCc1csc(NC(=O)c2ccccc2)n1	n	n
O=C(Nc1nc(-c2ccncc2)cs1)C1CCCN(S(=O)(=O)c2cccs2)C1 (stereo not given)	n	x
COc1cc(S(=O)(=O)N2CCN=C2c2ccccc2)ccc1F	n	x
Cc1cc(C)c2sc(N(CCCN(C)C)C(=O)c3ccn(C)n3)nc2c1	+	n
N=c1sc(/C=C2\C=Nc3ccccc32)c(O)n1-c1nccs1	+	x
COc1ccc(N2CCCS2(=O)=O)cc1NC(=O)Nc1ccc(Cl)c(Cl)c1	n	n
COc1ccc(N2C(=O)CS(=O)(=O)C23C(=O)N(Cc2ccccc2C)c2ccccc23)cc1 (stereo not given)	+	x
CC(C)c1cc(=O)[nH]c(-n2nc(C3CC3)cc2NC(=O)c2ccc(Cl)cc2Cl)n1	n	n
COc1ccc(Cl)cc1NC(=O)CSC1=NC(C)(C)Nc2ccccc21	n	n
SMILES	AMPAR-TARP mod	GIRK2 activator
COc1cc(OC)cc(C(=O)Nc2ccc(N3CCCC3=O)cc2)c1	n	n
C=CCSc1ccnc2c1c(=O)n(C)c(=O)n2C	+	x
COCC(=O)N1CCCc2ccc(NC(=O)CCSc3ccccc3)cc21	+	n
COc1ccc(N(Cc2cccc(Cl)c2)S(=O)(=O)c2ccc3nncn3c2)cc1	n	n
COc1cccc(NC(=O)Cn2c(=O)c(CNc3ccccc3)cc3ccc(OC)cc32)c1	+	x
CC(C)S(=O)(=O)c1cccc(C(=O)Nc2sccc2C#N)c1	n	n
Cc1cc(C)n(-c2nc3c(c(=O)n(CCN4CCOCC4)c(=O)n3C)n2CC(C)C)n1	n	n
COc1ccc(NC(=O)CSc2ncc(S(=O)(=O)c3cccs3)c(N)n2)cc1	x	n
O=C(Nc1cccc(-c2cnc3n2CCC3)c1)c1cc2ccccc2oc1=O	+	n
O=C(CCc1csc(NC(=O)c2ccc[nH]c2=O)n1)NCc1ccc2c(c1)OCO2	n	n
Cc1cc(-c2nnc(NC(=O)CCCS(=O)(=O)c3ccc(F)cc3)o2)n(C)n1	x	n
COc1ccc2nc(-c3cccc(NS(=O)(=O)c4cc(C)c(C)cc4OC)c3)cn2n1	x	n
COc1ccc([N+](=O)[O-])cc1NC(=O)c1ccc(S(=O)(=O)N(C)C2CCCC2)cc1	n	x
CC1CCN(CC(O)COCCOc2ccc(Br)cc2)CC1 (stereo not given)	+	n
Cn1c(=O)c2c(SCC(=O)N3CCCCCC3)ccnc2n(C)c1=O	n	x
O=C(Nc1ccc(F)c(C(F)(F)F)c1)C1CN(C(=O)c2cccs2)C1	n	n
CCc1nc(N2CCN(C)CC2)c2oc3ccccc3c2n1	+	n
O=C(c1ccc([N+](=O)[O-])cc1)N(Cc1ccncc1)c1nc2c(F)cccc2s1	n	n
CCOc1ccc2ccccc2c1C(=O)NCC(O)c1ccc(C(F)(F)F)cc1 (stereo not given)	x	n
CC(O)(CNC(=O)Nc1ccc(Cl)c(Cl)c1)c1ccc2c(c1)OCO2 (stereo not given)	+	n
O=C(NCC(c1ccc(F)cc1)N1CCOCC1)C1CCCCC1 (stereo not given)	+	x
CC(C)Cn1cnc2c(nnn2C)c1=O	n	n
Cc1cccc2sc(NC(=O)c3ccc(=O)n(Cc4ccc(Cl)cc4)c3)nc12	n	n
Cc1cc(C)n(CCNC(=O)c2snnc2C)n1	n	n
CC1CCCC1OCC(O)CN1CCN(c2ccccc2F)CC1 (stereo not given)	n	x
SMILES	AMPAR-TARP mod	GIRK2 activator
Cc1cccn2c(=O)c(/C=N/O)c(NCCO)nc12	n	x
COc1ccc(-c2ccc(=O)n(CCNS(=O)(=O)c3cc(C)c(C)cc3C)n2)cc1	+	x
Cc1cc(C)c(C)c(OCC(O)CN2C(C)(C)CC(O)CC2(C)C)c1 (stereo not given)	+	n
O=C(NCC1CCN(Cc2ccccc2)CC1)C(=O)Nc1ccc2c(c1)OCCO2	n	n
CCOc1ccc(C(=O)N2CCN(c3ncnc4c3nnn4-c3ccc(C)cc3)CC2)cc1OCC	n	x
Cc1cc(=O)[nH]c(-n2nc(C)c(CCC(=O)NCc3ccccc3Cl)c2C)n1	n	n
O=C(CCC1CCCCC1)N1CCC2(CC1)NC(=O)N(CCOc1ccccc1)C2=O	n	n
Cc1nc(-c2cccs2)c(CCC(=O)Nc2ccc(C)c(C)c2)s1	n	n
Cn1c(=O)c2c(SCCO)ccnc2n(C)c1=O	n	x
COc1ccc(S(=O)(=O)CCC(=O)N(CCN(C)C)c2nc3ccc([N+](=O)[O-])cc3s2)cc1	+	x
CCOc1ccc(OCC)c(S(=O)(=O)NCCn2nc(-c3ccc(OC)cc3)ccc2=O)c1	+	x
O=C(Nc1ccc(F)c(C(F)(F)F)c1)C1CCN(C(=O)NC2CC2)CC1	+	n
CCSc1ccccc1C(=O)NCC(O)Cc1ccccc1 (stereo not given)	+	n
COc1cc([N+](=O)[O-])cc2sc(NC(=O)c3ccc(S(=O)(=O)N(C)C4CCCC4)cc3)nc12	+	x
CCOCCSc1ccnc2c1c(=O)n(C)c(=O)n2C	+	x
Cc1noc(C)c1S(=O)(=O)NCC(O)c1cccn1C (stereo not given)	n	n
COc1ccc(-c2ccc(C)c(NC(=O)c3cccc(OC)c3OC)c2)nn1	n	n
CCN1CC(c2nc3ccccc3n2Cc2ccccc2)CC1=O (stereo not given)	n	x
CCC(O)c1nc2ccccc2n1CCOc1ccccc1 (stereo not given)	+	x
NC(=O)c1ccccc1NC(=O)c1ccc(=O)n(Cc2cccc(C(F)(F)F)c2)c1	n	n
CN1CCN(c2nnnc3c2cnn3-c2ccccc2)CC1	n	n

From PubChem
